Experimental data from ChEMBL document CHEMBL1961873, “Compounds: GSK PKIS; Assays: Nanosyn kinase panel” (2012).

What was measured:
[1] = biological target: T1, Inhibitor of nuclear factor kappa-B kinase subunit epsilon (Homo sapiens) (UniProt Q14164); conditions: at 1 µM;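 further: reported values are averaged percent inhibition figures against human IKKε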
T1 sequence (whole entry): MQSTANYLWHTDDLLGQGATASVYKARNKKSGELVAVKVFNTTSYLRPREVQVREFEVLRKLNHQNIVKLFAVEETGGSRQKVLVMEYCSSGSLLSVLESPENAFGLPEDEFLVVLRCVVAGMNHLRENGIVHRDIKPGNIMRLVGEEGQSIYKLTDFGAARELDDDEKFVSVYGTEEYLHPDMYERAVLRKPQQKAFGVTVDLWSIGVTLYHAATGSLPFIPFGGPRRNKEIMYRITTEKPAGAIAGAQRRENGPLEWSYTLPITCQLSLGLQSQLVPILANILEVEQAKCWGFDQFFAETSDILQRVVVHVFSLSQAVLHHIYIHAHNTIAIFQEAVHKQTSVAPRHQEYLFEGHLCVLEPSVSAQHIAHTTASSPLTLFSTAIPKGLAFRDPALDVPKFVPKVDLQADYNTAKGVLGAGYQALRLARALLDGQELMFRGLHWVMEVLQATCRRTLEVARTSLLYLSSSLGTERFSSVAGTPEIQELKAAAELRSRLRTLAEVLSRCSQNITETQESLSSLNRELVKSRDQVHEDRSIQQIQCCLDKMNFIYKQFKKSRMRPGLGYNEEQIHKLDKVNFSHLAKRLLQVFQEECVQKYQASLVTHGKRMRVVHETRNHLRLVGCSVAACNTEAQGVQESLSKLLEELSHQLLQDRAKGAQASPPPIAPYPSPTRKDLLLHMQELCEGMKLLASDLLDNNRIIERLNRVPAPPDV

[2] = biological target: T2, Serine/threonine-protein kinase Nek1 (Homo sapiens) (UniProt Q96PY6); conditions: at 0.1 µM
T2 sequence (whole entry): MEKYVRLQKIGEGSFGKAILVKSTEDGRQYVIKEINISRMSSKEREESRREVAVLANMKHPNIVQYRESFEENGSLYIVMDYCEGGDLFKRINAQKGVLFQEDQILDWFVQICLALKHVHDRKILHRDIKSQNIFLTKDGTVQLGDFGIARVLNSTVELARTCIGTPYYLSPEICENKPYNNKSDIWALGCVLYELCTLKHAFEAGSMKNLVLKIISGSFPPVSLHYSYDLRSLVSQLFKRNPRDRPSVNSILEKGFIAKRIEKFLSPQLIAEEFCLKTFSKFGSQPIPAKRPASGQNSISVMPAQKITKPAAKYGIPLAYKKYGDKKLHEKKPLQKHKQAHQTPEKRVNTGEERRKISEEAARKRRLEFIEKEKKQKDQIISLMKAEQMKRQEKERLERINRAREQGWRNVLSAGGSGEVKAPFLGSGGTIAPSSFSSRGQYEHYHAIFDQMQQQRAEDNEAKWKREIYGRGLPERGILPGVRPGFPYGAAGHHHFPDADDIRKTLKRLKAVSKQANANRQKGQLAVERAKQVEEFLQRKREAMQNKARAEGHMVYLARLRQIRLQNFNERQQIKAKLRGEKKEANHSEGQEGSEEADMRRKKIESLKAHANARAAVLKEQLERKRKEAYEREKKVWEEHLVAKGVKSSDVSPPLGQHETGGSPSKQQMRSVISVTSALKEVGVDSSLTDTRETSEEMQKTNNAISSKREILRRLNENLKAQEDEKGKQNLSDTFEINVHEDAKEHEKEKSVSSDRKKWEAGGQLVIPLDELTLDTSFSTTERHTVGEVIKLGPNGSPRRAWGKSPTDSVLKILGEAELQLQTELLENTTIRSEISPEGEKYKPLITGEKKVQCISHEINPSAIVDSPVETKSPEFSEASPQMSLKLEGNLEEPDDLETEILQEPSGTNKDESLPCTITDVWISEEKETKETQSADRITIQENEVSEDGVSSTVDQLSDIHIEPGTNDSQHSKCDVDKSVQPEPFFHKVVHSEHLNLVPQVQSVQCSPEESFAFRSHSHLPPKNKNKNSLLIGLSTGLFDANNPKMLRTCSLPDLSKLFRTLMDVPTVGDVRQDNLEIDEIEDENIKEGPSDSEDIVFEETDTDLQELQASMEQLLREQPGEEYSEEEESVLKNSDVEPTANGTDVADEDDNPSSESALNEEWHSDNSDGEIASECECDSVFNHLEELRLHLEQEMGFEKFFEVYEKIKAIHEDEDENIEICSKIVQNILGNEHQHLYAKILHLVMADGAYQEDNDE

[3] = biological target: T2, Serine/threonine-protein kinase Nek1 (Homo sapiens); conditions: at 1 µM
[4] = biological target: T3, Serine/threonine-protein kinase Nek2 (Homo sapiens) (UniProt P51955); conditions: at 0.1 µM
T3 sequence (whole entry): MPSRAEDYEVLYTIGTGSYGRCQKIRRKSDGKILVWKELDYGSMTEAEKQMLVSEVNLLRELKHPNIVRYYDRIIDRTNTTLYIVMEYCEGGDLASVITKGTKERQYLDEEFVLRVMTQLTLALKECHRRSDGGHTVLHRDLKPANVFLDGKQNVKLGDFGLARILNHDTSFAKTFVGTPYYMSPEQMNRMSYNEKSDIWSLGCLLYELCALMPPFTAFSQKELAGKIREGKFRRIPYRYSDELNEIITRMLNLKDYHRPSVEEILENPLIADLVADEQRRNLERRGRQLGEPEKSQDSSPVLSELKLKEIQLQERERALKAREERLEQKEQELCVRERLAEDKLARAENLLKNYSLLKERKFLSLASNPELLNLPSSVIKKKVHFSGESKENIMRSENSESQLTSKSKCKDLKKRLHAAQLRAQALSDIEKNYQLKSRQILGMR

[5] = biological target: T3, Serine/threonine-protein kinase Nek2 (Homo sapiens); conditions: at 1 µM
[6] = biological target: Serine/threonine-protein kinase Nek6 (Homo sapiens) (UniProt Q9HC98); conditions: at 0.1 µM
[7] = biological target: Serine/threonine-protein kinase Nek6 (Homo sapiens) (UniProt Q9HC98); conditions: at 1 µM
[8] = biological target: Serine/threonine-protein kinase Nek7 (Homo sapiens) (UniProt Q8TDX7); conditions: at 0.1 µM
[9] = biological target: Serine/threonine-protein kinase Nek7 (Homo sapiens) (UniProt Q8TDX7); conditions: at 1 µM
[10] = biological target: T4, Serine/threonine-protein kinase Nek9 (Homo sapiens) (UniProt Q8TD19); conditions: at 0.1 µM
T4 sequence (whole entry): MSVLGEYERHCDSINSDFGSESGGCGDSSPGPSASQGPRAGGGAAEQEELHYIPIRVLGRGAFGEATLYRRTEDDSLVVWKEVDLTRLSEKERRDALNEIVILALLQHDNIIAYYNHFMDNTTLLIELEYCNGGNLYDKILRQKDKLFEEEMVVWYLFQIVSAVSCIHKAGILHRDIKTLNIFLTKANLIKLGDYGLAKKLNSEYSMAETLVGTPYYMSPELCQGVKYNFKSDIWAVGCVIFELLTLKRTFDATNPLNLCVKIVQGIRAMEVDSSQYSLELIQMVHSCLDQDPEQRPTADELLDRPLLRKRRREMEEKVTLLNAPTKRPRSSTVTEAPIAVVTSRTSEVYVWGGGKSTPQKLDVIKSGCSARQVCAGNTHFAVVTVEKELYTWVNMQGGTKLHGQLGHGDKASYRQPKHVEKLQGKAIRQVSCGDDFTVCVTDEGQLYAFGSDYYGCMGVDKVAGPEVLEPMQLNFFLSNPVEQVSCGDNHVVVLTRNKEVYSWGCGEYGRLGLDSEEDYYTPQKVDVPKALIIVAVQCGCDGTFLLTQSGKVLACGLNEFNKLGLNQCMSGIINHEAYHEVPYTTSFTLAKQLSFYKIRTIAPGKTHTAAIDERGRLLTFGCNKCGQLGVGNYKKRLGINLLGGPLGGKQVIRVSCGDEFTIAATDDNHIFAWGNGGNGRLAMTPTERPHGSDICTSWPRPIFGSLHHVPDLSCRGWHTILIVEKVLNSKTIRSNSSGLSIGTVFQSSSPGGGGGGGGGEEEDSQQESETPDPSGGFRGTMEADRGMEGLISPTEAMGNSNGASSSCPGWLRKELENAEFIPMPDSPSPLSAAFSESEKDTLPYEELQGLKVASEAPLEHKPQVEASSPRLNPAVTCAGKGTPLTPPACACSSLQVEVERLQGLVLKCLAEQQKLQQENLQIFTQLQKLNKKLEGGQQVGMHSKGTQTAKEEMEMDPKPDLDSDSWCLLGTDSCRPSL

[11] = biological target: T4, Serine/threonine-protein kinase Nek9 (Homo sapiens); conditions: at 1 µM
[12] = biological target: Serine/threonine-protein kinase PLK1 (Homo sapiens) (UniProt P53350); conditions: at 0.1 µM
[13] = biological target: Serine/threonine-protein kinase PLK1 (Homo sapiens) (UniProt P53350); conditions: at 1 µM
[14] = biological target: T5, Dual specificity protein kinase TTK (Homo sapiens) (UniProt P33981); conditions: at 0.1 µM
T5 sequence (whole entry): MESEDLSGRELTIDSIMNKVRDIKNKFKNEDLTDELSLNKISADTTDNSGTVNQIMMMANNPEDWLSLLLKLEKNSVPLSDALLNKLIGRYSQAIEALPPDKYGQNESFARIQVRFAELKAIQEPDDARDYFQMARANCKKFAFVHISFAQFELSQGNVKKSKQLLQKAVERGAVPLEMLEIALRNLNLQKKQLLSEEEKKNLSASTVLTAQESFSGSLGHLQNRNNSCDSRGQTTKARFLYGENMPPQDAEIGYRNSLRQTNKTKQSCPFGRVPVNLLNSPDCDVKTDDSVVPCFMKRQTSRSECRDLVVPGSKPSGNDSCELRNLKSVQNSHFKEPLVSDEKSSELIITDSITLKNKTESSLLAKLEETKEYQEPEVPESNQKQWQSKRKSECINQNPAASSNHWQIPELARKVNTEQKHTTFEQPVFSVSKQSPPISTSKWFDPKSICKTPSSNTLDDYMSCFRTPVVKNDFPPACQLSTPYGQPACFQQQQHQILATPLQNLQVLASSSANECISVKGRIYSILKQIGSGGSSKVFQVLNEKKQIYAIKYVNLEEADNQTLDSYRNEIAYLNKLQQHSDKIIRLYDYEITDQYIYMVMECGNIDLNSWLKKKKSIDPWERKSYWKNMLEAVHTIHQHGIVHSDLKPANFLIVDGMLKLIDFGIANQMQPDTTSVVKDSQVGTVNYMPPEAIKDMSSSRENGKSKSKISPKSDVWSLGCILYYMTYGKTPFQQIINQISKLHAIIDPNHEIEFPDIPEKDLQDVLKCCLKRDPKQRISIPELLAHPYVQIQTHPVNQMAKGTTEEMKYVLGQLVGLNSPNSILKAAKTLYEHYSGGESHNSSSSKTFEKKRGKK

[15] = tested on: T6, Receptor-type tyrosine-protein kinase FLT3 (Homo sapiens), P36888 [D835Y]; conditions: at 1 µM
T6 sequence (whole entry): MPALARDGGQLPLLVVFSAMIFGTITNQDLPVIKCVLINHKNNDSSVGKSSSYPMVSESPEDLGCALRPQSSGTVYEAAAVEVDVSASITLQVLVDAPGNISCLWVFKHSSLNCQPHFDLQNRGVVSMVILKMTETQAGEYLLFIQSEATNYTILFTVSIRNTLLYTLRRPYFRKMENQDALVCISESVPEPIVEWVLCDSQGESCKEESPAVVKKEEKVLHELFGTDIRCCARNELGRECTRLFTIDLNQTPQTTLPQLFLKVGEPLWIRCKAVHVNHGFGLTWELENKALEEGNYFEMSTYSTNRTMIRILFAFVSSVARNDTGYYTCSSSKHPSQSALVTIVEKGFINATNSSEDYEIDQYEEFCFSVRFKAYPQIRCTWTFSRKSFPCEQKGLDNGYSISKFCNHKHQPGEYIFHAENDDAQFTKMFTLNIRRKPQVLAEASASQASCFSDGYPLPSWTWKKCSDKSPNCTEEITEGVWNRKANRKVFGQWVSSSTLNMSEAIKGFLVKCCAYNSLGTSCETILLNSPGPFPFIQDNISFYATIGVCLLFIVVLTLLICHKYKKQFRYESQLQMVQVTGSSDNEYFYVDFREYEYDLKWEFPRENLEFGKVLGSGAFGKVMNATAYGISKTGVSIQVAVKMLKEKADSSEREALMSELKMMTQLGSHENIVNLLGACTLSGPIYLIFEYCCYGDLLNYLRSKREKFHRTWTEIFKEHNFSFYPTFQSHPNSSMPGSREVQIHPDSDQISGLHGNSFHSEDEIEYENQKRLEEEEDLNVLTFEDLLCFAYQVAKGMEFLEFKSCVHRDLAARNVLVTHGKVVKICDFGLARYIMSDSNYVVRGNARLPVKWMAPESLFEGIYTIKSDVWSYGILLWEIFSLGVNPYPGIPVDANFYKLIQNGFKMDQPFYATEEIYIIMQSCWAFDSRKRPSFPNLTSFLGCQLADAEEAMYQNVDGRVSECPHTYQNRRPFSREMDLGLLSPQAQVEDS

[16] = biological target: Vascular endothelial growth factor receptor 3 (Homo sapiens) (UniProt P35916); conditions: at 0.1 µM
[17] = biological target: Vascular endothelial growth factor receptor 3 (Homo sapiens) (UniProt P35916); conditions: at 1 µM
[18] = biological target: Macrophage colony-stimulating factor 1 receptor (Homo sapiens) (UniProt P07333); conditions: at 0.1 µM
[19] = biological target: Macrophage colony-stimulating factor 1 receptor (Homo sapiens) (UniProt P07333); conditions: at 1 µM
[20] = biological target: Tyrosine-protein kinase Fyn (Homo sapiens) (UniProt P06241); conditions: at 0.1 µM
Chain of Tyrosine-protein kinase Fyn (Homo sapiens) (P06241 2-537 limits assumed): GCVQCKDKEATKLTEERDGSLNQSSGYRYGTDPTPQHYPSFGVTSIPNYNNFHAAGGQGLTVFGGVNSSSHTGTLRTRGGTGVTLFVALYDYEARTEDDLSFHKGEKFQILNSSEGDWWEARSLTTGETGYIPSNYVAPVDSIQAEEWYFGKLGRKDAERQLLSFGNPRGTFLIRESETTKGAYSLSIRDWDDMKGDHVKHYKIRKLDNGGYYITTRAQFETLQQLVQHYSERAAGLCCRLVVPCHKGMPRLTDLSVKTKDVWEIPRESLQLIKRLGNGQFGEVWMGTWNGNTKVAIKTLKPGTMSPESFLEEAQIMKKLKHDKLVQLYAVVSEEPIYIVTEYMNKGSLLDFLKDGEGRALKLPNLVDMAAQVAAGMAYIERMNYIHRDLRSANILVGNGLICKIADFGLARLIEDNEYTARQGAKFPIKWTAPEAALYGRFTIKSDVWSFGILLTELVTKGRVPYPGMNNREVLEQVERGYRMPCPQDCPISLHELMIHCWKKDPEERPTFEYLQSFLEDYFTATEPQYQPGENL

Chain of Macrophage colony-stimulating factor 1 receptor (Homo sapiens) (P07333 whole entry): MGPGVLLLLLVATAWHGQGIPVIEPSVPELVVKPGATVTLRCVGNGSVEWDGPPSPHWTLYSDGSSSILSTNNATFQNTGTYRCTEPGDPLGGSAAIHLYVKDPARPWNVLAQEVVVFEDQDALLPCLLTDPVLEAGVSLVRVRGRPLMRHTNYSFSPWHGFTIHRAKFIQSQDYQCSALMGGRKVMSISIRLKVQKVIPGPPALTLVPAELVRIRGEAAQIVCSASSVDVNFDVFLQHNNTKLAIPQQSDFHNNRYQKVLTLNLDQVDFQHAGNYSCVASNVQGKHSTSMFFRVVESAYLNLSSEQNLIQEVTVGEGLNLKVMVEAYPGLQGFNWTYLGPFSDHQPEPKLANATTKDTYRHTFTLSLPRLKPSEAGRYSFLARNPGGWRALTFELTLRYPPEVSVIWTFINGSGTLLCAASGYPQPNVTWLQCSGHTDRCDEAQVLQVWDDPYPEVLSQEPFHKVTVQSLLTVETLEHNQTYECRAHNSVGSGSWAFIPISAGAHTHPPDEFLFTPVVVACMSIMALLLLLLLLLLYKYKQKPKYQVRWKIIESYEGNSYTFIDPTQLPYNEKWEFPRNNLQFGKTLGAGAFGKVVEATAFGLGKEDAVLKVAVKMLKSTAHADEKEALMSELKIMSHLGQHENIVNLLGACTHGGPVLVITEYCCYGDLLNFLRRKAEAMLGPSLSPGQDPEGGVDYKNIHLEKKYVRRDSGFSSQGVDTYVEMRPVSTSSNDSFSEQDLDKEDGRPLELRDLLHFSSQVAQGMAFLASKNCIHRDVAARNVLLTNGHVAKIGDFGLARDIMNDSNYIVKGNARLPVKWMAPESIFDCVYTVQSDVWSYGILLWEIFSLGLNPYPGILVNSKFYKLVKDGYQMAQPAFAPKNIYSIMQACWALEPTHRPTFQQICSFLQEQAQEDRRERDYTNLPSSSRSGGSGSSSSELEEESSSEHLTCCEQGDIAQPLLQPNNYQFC
Chain of Vascular endothelial growth factor receptor 3 (Homo sapiens) (P35916 whole entry): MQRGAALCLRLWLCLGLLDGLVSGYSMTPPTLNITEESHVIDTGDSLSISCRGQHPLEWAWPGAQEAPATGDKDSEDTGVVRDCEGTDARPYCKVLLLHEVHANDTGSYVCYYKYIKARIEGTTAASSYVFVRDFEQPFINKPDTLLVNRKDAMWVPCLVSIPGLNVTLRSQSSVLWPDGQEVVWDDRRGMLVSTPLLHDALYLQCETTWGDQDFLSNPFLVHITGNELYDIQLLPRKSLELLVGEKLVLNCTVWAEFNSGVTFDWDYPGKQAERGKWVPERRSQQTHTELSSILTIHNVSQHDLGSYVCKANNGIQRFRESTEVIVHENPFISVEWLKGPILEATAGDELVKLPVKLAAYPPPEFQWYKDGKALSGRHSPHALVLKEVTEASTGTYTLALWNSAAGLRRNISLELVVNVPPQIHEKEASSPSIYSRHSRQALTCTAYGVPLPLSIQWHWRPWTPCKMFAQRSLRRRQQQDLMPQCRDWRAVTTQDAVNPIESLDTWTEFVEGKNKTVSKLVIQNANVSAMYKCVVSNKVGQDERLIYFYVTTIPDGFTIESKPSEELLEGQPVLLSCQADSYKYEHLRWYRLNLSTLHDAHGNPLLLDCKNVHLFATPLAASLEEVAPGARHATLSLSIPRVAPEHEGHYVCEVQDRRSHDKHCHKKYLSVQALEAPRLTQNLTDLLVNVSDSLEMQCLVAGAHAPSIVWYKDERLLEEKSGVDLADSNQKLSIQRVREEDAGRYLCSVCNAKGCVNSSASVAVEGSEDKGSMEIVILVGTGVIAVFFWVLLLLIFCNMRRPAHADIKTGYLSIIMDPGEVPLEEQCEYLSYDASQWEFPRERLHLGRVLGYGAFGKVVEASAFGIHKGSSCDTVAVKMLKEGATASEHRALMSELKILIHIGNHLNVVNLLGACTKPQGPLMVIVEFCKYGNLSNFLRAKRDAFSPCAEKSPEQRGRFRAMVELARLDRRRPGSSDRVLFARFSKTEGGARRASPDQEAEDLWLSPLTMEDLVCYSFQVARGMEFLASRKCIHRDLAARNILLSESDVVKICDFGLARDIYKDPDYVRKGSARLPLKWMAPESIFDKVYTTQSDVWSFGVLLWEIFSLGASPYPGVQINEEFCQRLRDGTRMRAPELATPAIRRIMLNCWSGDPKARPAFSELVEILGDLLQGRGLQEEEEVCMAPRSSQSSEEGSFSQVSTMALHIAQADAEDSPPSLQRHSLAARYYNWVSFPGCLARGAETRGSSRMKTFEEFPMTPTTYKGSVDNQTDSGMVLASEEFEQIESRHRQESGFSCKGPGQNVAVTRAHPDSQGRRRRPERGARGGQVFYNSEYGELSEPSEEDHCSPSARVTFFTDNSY
Chain of Serine/threonine-protein kinase Nek7 (Homo sapiens) (Q8TDX7 whole entry, looked up): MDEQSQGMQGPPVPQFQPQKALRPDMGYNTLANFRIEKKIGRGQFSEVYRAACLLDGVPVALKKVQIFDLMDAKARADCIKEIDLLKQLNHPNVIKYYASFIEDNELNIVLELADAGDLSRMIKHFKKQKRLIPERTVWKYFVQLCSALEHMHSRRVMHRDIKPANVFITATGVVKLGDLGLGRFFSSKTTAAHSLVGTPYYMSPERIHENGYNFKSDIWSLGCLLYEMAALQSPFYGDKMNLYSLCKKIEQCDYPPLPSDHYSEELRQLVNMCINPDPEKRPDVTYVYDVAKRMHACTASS
Chain of Serine/threonine-protein kinase Nek6 (Homo sapiens) (Q9HC98 whole entry): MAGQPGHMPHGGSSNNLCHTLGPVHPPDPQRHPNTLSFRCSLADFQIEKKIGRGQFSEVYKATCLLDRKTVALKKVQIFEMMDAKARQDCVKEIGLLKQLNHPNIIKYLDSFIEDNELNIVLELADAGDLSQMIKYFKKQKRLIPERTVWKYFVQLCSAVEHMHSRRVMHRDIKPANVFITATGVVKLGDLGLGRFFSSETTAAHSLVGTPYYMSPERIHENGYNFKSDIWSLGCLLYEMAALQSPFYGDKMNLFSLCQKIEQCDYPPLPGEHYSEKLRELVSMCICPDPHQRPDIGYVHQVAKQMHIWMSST
Chain of Serine/threonine-protein kinase PLK1 (Homo sapiens) (P53350 whole entry): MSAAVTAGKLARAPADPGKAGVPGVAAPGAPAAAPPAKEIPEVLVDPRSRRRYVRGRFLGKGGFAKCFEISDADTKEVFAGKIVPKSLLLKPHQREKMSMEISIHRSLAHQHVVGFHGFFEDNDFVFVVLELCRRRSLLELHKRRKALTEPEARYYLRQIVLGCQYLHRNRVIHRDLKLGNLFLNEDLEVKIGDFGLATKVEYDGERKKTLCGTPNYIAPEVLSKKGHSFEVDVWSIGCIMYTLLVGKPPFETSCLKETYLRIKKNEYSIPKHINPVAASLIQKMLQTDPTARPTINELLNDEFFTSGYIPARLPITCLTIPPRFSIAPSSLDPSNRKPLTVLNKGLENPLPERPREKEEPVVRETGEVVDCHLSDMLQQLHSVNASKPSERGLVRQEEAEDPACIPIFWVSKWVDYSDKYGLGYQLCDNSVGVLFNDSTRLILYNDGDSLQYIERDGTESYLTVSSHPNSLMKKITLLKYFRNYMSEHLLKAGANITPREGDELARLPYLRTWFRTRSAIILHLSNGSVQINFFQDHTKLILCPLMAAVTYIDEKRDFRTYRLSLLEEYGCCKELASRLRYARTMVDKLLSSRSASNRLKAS

Molecule `O=S(=O)(CCNCc1ccc(-c2ccc3ncnc(Nc4ccc(OCc5cccc(F)c5)c(Cl)c4)c3c2)o1)c1ccccc1` has an inhibition [1] of 7.29%, an inhibition [2] of 3.48% and an inhibition [3] of 5.88%. The inhibition [4] was 5.1%, the inhibition [5] was 7.03% and the inhibition [6] was 4.21%. The inhibition [7] was 2.74%, the inhibition [8] was 3.88% and the inhibition [9] was 5.26%. For the same molecule, the inhibition [10] was 4.93%, the inhibition [11] was 4.64% and the inhibition [12] was 6%. The inhibition [13] was 5.8%, the inhibition [14] was 7.34% and the inhibition [15] was -1.66%. For the same molecule, the inhibition [16] was 4.59%, the inhibition [17] was 7.11% and the inhibition [18] was 2.22%. The inhibition [19] was 8.85% and the inhibition [20] was 2.58%.
Molecule `Cc1ccc(O)cc1Nc1ccnc2cc(-c3ccccn3)ccc12` has an inhibition [1] of 4.69%, an inhibition [2] of 2.99% and an inhibition [3] of 2.32%. For the same molecule, the inhibition [4] was 5.83%, the inhibition [5] was 4.75% and the inhibition [6] was 5.8%. The inhibition [7] was -1.66%, the inhibition [8] was 3.67% and the inhibition [9] was 3.3%. For the same molecule, the inhibition [10] was 2.78%, the inhibition [11] was -1.26% and the inhibition [12] was 3.38%. For the same molecule, the inhibition [13] was 4.98%, the inhibition [14] was 6.34% and the inhibition [15] was 4.47%. It also gave an inhibition [16] of 62.5%, an inhibition [17] of 88.8% and an inhibition [18] of 4.3%. For the same molecule, the inhibition [19] was 20.4% and the inhibition [20] was 55.6%.
